Rows were chosen to be rich in hits. Some 4.3% of all compounds tested hit in one or more screens of this group.
sPLA2-III inh: Inhibits HGIII-sPLA2 liposome hydrolysis, primary screen. Q9NZ20. QFRET BODIPY PC-A2 liposome hydrolysis, fluorescence. inhibition, % at 12.2 µM. 370,000 compounds, 0.56% hits;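 active = inhibition above mean plus 3 SD of compounds lying within the high and low control bounds, cut at about 19% in these data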;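 also: 0% = median of test compound wells and 100% = no enzyme DMSO wells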
ADAM17 inh: ADAM17 inhibition, QFRET primary screen | P78536 | recombinant ADAM17, EDANS/DABCYL FRET peptide cleavage | inhibition, % at 6.95 µM | 370,000 compounds, 0.83% hits;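 active = inhibition above the mean of compounds lying between control limits plus 3 SD, set per campaign, cut at about 8.5% in these data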;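 also: 0% = DMSO-only wells as the low control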
NR3A LBD binder: NR3A (human) ligand-binding domain modulation | NR3A LBD differential scanning fluorimetry, Tm shift; 0% = protein alone, 100% = glycine-bound protein | Tm shift relative to glycine control, % at 25 µM | 340,000 compounds, 2.5% hits | AID 1259313;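 active = melting temperature shift of at least 10% of the positive control shift, at one fixed dose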
ADAM10 inh: inhibits human ADAM10; O14672; recombinant ADAM10, EDANS/DABCYL FRET peptide cleavage, 3 h; inhibition, % at 7 µM; 370,000 compounds, 0.62% hits;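 active = inhibition above a per-campaign cutoff equal to the mean of compounds falling between control-based bounds plus 3 SD, cut at about 20% in these data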;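 also: 0% = DMSO wells while the 100% control is not disclosed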
FAS TE block: blocks the thioesterase domain of human fatty acid synthase. recombinant FAS-TE, OMFH fluorogenic substrate, fluorescence endpoint. inhibition, % at 15 µM. 360,000 compounds, 0.67% hits. AID 602261;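 active = compounds whose normalised, plate-corrected inhibition of enzyme fluorescence in the single-dose primary screen is 50% or more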;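 also: 0% = DMSO with enzyme and 100% = substrate without enzyme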
An asterisk follows results filed as active; i = inactive; / = no result given.

SMILES	sPLA2-III inh	ADAM17 inh	NR3A LBD binder	ADAM10 inh	FAS TE block
CN(C)[C@@H]1CCN(c2ccc3c(c2)O[C@@H]2CCN(C2)S3(=O)=O)C1	1.5	-2.1	/	-3.8	/
O=C(Nc1ccccc1)c1ccc(S(=O)(=O)N2CCCC2)cc1	2.9	-5.3	1.4	4.2	-8.3
CC(=O)Nc1nc2ncccn2c1-c1ccccc1	5.2	-202.8	/	i	/
O=C(O)c1ccc(-c2ccc(-c3ccccc3)cc2)s1	/	/	/	/	0.5
O=C(Nc1ccc(F)cc1)Oc1ccc[nH]c1=O	-1.4	-1.9	11.9*	-4.0	0.2
CCOC(=O)N/N=C/c1c(C)c(C(=O)c2ccc(F)cc2)n2ccccc12	1.6	-2.6	0.8	0.0	-7.8
Cc1cc(NC(=O)c2c(F)cccc2F)n(-c2nc3ccccc3[nH]2)n1	18.0	6.3	-12.8	15.7	25.9
COc1ccc(CCNC(=O)Nc2nc(C(N)CCc3ccccc3)cs2)cc1OC (configuration not stated)	5.1	3.9	/	1.1	-5.5
COc1ccc2c(Cl)c(C(=O)N/N=C/c3ccc4c(c3)OCO4)sc2c1	5.2	0.4	19.1*	-3.8	-1.6
O=[N+]([O-])c1ccc(Nc2ccc3ccccc3c2)nc1	0.1	0.4	37.6*	5.2	22.4
C[C@H]1C(c2ccccc2F)O[C@]2(C[C@H](O)c3ccccc3O2)C[C@@H]1O (some centres not stated)	-1.7	4.0	/	4.0	/
COc1ccc(-n2c(COc3ccc(C)cc3)nnc2SCC(=O)Nc2ccc(S(=O)(=O)Nc3cc(C)nc(C)n3)cc2)cc1	-61.3	0.2	/	4.8	/
Cc1ccccc1/C=N/n1c(-c2ccccn2)n[nH]c1=S	4.0	-4.9	11.0*	0.9	-2.6
CC(C)Oc1ccc(-c2csc(N3CCC(C(N)=O)CC3)n2)cc1	12.1	-4.0	/	-1.3	/
CC(C)(O)C#Cc1ccc(CNC[C@H]2O[C@@H](n3cnc4c(N)ncnc43)[C@H](O)[C@@H]2O)s1	8.0	-4.1	12.7*	-10.6	-11.6
N#Cc1ccc(Cn2ccc3ccc(-c4ccc5ccn(Cc6ccccc6)c5c4)cc32)cc1	4.2	-9.8	/	-37.1	/
Cc1cccc(C2=NN(c3ccccc3)[C@H](CO)[C@H]2c2ccc(Cl)cc2)c1	-10.5	i	22.7*	i	25.7
Oc1ccc(C[C@H]2CNC(=S)N2CC2CCCN2C[C@H](Cc2ccc(O)cc2)N2C[C@H](Cc3ccccc3)N(CCc3ccccc3)C2=S)cc1 (some centres not stated)	-5.5	4.8	11.9*	7.0	-87.3
CCOC(=O)c1sc2ccccc2c1OC(=O)c1ccccc1OC	-8.9	5.6	0.1	4.8	19.3
COc1cccc(N2CCN(CC(=O)Nc3nc4c(s3)CC(C)CC4)CC2)c1 (configuration not stated)	-15.5	1.4	-0.5	11.0	19.1
O=C(Nc1cccc(F)c1)Nc1ccc2c(c1)CCC2	1.5	-0.2	42.6*	-5.9	4.4
C=CCn1c(C)cc(C(=O)COc2nncc3ccccc23)c1C	-2.9	-4.0	15.8*	-11.1	-2.9
COc1ccc(CNc2nc3ccccc3s2)cc1OC	-5.3	-0.1	0.3	0.5	0.6
CCN1CCN(CCCN(Cc2ccco2)C(=S)Nc2ccc(Cl)c(C)c2)CC1	0.8	-1.8	-0.8	-0.2	9.3
CC(C)(N[C@@H](Cc1ccccc1)C(=O)NCCc1c[nH]c2ccccc12)C(=O)NC1CCCCC1	-83.5	0.5	/	4.2	/
SMILES	sPLA2-III inh	ADAM17 inh	NR3A LBD binder	ADAM10 inh	FAS TE block
COc1ccc(/C=C2/SC(=S)N(CCC(=O)O)C2=O)cc1	-1.4	-3.0	-0.1	0.6	-2.8
CCOC(=O)c1c(C)c2c(=O)[nH]cnc2n1-c1ccccc1	11.7	-4.5	0.2	10.5	-2.1
COc1ccc(OC)c(N(CC(=O)Nc2ccccc2C(=O)NCc2ccco2)S(C)(=O)=O)c1	1.8	-1.4	12.7*	0.6	2.6
COc1ccc(C2CC(c3ccccc3)=NN2C(=O)COC(=O)c2ccc(Cl)nc2)cc1 (configuration not stated)	-13.6	2.2	0.4	8.2	29.5
Cc1nnn(-c2nonc2N)c1C(=O)N/N=C/c1cccc2ccccc12	2.9	-5.5	33.1*	-10.4	-1.5
Cc1ccc(C(=O)/C=C/Nc2ccc3c(c2)OCO3)cc1	-6.4	-3.9	17.4*	-14.1	0.3
COC(=O)C1CN(Cc2cn(CCOC(C)=O)nn2)CCS(=O)(=O)N1Cc1ccc(OC)cc1 (configuration not stated)	6.7	2.4	/	5.5	/
Cc1ccc(-n2c(SCC(N)=O)nc3c(c2=O)C2(CCCC2)Cc2ccccc2-3)cc1	-10.4	3.0	13.1*	0.3	28.5
O=C(O)c1ccc(NS(=O)(=O)c2ccc(C(=O)Nc3ccccc3)cc2)cc1	2.6	2.0	17.0*	0.9	-5.3
O=c1[nH]c2ccccc2n2c(=S)[nH]nc12	9.8	-10.1	-1.1	-1.9	-2.9
Oc1ccc(/C=N/Nc2ccc(C(F)(F)F)cn2)cc1	-25.3	-6.1	26.3*	-12.7	14.5
c1ccc(Cn2c(SCC3CCC3)nnc2-c2cccnc2)cc1	3.2	1.0	/	3.0	/
COc1ccc(S[C@]2(C(=O)NCc3ccccc3)CC(=O)N[C@@H]2c2ccc(OC)cc2)cc1	8.1	7.3	/	1.9	/
O=C(/C=C/c1cccnc1)c1ccc(NC(=O)c2cccc(Br)c2)cc1	-2.9	-0.7	26.4*	3.9	7.4
COC(=O)C1CN(Cc2cn(Cc3ccc(OC)cc3)nn2)CCS(=O)(=O)N1Cc1ccc(F)cc1 (configuration not stated)	-3.1	-0.1	/	1.5	/
O=C(Nc1nc(-c2ccccc2)cs1)c1cccc([N+](=O)[O-])c1	-9.5	7.7	24.4*	13.4	56.9*
Cc1ccc(-c2n[nH]c(S(C)(=O)=O)c2C#N)cc1	-0.7	-4.7	23.1*	-4.4	-3.8
Cc1ccc(C(=O)CCC(=O)N2CCN(c3ccccc3O)CC2)cc1	-1.8	-6.4	19.5*	4.7	-1.6
COc1ccc(NS(=O)(=O)c2ccc(C)c(C(=O)N3CC(C)OC(C)C3)c2)cc1 (configuration not stated)	4.3	-5.4	11.5*	-0.5	-6.3
CC(=O)Nc1ccc(NC(=O)c2ccc(NS(=O)(=O)c3cc(C(C)(C)C)cc(C)c3C)cc2)cc1	-7.5	-2.0	26.1*	-3.5	-4.5
COc1cc([C@@H]2c3cc4c(cc3[C@@H](O)[C@H]3COC(=O)[C@H]23)OCO4)cc(OC)c1O[Si](C)(C)C(C)(C)C	1.1	1.9	11.4*	1.3	31.3
